hgDAF-12 ag: H. glycines DAF-12 receptor agonists, primary screen, cell-based, luminescence, HEK293, GAL4 fusion, UAS-luciferase. Nuclear hormone receptor DAF-12 (Heterodera glycines), GAL4 fusion. HEK293 GAL4-hgDAF12 UAS-luciferase reporter, agonist luminescence; normalized to butyrate control. activation, % at 6.8 µM. 370,000 compounds, 1.8% hits. AID 687014, 2013;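 active = activation above a cutoff set at the mean of all screened compounds plus 3 SD, cut at about 10% in these data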
DAX1 inh-1: DAX1 (NR0B1) inhibitors on StAR promoter, primary screen, cell-based, luminescence, SF-1 (NR5A1), full-length DAX-1. HEK293T StAR-luciferase reporter, SF-1/DAX-1 repression relief. inhibition, % at 6.8 µM. 370,000 compounds, 1.1% hits;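 active = inhibition above the mean over all tested compounds plus 3 SD, cut at about 3.6% in these data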;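 also: higher inhibition means more luminescence from relief of DAX-1 repression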
ssDAF12 agonist: S. stercoralis DAF-12 nuclear receptor activators, primary screen, cell-based, luminescence, HEK293, GRIP1 co-expression, lit1-tk-luc | activation, % at 6.8 µM | 370,000 compounds, 1% hits | HEK293 ssDAF-12/GRIP1 lit1-tk-luc reporter; % of 3 µM dafachronic acid response | Nuclear hormone receptor DAF-12 (Strongyloides stercoralis);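 active = activation above the mean over all tested compounds plus 3 SD, cut at about 0.9% in these data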
AHR act: AHR activators, primary screen, cell-based, luminescence, luciferase reporter, human; AHR-responsive luciferase reporter cells; activation, % at 5 µM; 320,000 compounds, 2.5% hits; AID 2796, 2010; in the data active = activation above about 47%
hcDAF12 agonist: H. contortus DAF-12 nuclear receptor activators, primary screen, cell-based, luminescence, HEK293, lit1-tk-luc reporter; HEK293 hcDAF-12 lit1-tk-luc reporter; 0% DMSO, 100% Δ7-dafachronic acid; activation, % at 6.8 µM; 370,000 compounds, 1.4% hits; AID 652067, 2013;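 active = activation above the mean of all tested compounds plus 3 SD, cut at about 5.5% in these data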
DAX1 inh-2: DAX1 (NR0B1) inhibitors, primary screen, cell-based, HEK293, Gal4-DAX1, luciferase luminescence | inhibition, % at 6.75 µM | Nuclear receptor subfamily 0 group B member 1 (Homo sapiens), P51843 | 340,000 compounds, 0.99% hits | HEK293 Gal4-DAX1 luciferase reporter;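 active = inhibition above the mean over all tested compounds plus 3 SD, cut at about 4.2% in these data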;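 also: inhibition shows as a rise in luminescence from relieved DAX1 repression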
Target sequence (P51843 207-470 limits assumed): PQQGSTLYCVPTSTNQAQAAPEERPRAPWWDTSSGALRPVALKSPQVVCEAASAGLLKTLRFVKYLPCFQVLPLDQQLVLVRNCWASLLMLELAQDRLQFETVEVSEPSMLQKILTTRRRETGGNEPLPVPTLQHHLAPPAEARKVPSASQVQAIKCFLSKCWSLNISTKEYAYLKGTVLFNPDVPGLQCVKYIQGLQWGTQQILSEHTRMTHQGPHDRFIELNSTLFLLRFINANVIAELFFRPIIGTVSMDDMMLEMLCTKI
Of the large screens only hits and unclear results are named; the others gave an inactive call; ! = not confirmed by another sample. In the library only some 5.7% were active in any assay of this set; here they are far more common.

COc1ccc(NC(=O)c2ccco2)c(OC)c1	none
Cc1cc(C)nc(NC(=O)c2ccc(C)c([N+](=O)[O-])c2)n1	AHR act 72
CN(C)CC(O)COC(c1ccc(Cl)cc1)c1ccc(Cl)cc1 (configuration not stated)	DAX1 inh-2 4.3
COC(=O)c1ccc(COC(=O)c2[nH]c(C)c(C(C)=O)c2C)o1	none
COCCN(Cc1cc2cc(C)ccc2n2nnnc12)C(=S)Nc1ccc(C)cc1	DAX1 inh-2 4.6
C#CCOCCOCCOCCNc1nc(N2CCN(C(=O)[C@H](CCCCN)n3cc([C@@H](N)CC(C)C)nn3)CC2)nc(N2CCN(C(=O)[C@H](Cc3cc4ccccc4[nH]3)n3cc([C@@H](N)Cc4ccc(O)cc4)nn3)CC2)n1	none (no result: hgDAF-12 ag, DAX1 inh-1, ssDAF12 agonist, hcDAF12 agonist)
Cc1ccc(Cc2c(-c3cccc(Cl)c3)nc3ccc(Br)cn23)cc1	hgDAF-12 ag 11 (no result: AHR act, DAX1 inh-2)
N#Cc1c(SCC(=O)Nc2ccc(Cl)cc2Cl)sc2c(O)cc(=O)[nH]c12	none
O=C(N/N=C/c1ccc([N+](=O)[O-])o1)C1CCCC1	none
Cc1ccn2cc(-c3cccc(NC(=O)c4cccs4)c3)nc2c1	hgDAF-12 ag 11
Cc1ccc(-c2csc(NC(=O)c3ccco3)n2)cc1C	DAX1 inh-2 4.3
COc1nc(-c2ccccc2)ccc1-c1noc(-c2ccccc2)n1	none
Cc1cc2oc(=O)cc(CN(Cc3ccccc3)Cc3ccccc3)c2cc1Cl	none (no result: AHR act, DAX1 inh-2)
CCn1nc(NC(=O)c2cccnc2)c2cc3ccccc3nc21	AHR act 64
O=C(CCNC(=O)c1ccco1)Nc1nc(-c2ccccc2)cs1	ssDAF12 agonist 1.0, hcDAF12 agonist 6.4 (no result: DAX1 inh-2)
Cc1nc2nc(C)c(NS(=O)(=O)c3ccc(Cl)cc3)c(=O)n2[nH]1	hcDAF12 agonist 6.4
O=C1CC(c2ccccc2)CN1C(=O)c1cccc([N+](=O)[O-])c1 (configuration not stated)	none
CCCCNC(=O)N1CCN(C/C=C/c2ccccc2)CC1	none
C#CCSc1nc(=O)c2cccnc2n1-c1ccc(C)cc1	DAX1 inh-2 4.5
CCOc1ccccc1NC(=O)c1cccc2ccccc12	AHR act 74.3
CCOC(=O)N1CCN(C(=O)CCn2nc(-c3ccccc3)ccc2=O)CC1	DAX1 inh-2 4.8
O=C(CSc1nc2ccsc2c(=O)n1CC1CCC(C(=O)O)CC1)c1ccc(Cl)cc1 (configuration not stated)	none
CC(=O)N1CCN(Cc2nc3cc(Cl)ccc3c(=O)[nH]2)CC1	none
O=C(N/N=C/c1ccc2ncccc2c1)c1cc(-c2cccs2)nc2ccccc12	none
CCC(=O)NCCc1nc2cc(NC(=O)c3cccs3)ccc2n1C	DAX1 inh-1 3.6
COc1ccccc1NC(=O)c1csc2c1CCC(C)C2 (configuration not stated)	AHR act 55
O=C(Nc1ccc(F)cc1)N[C@@H]1CC[C@@H](CCn2cc(-c3ccc(F)cc3)nn2)O[C@@H]1CO	none (no result: AHR act, DAX1 inh-2)
COc1ccc2oc(C(=O)OCC(=O)N3CCCCC3)c(C)c2c1	DAX1 inh-2 4.9
CCOC(=O)c1cc(-c2csc(Nc3ccccc3Cl)n2)on1	ssDAF12 agonist 1.5
CC(C)(C)Cc1c(-c2ccc(Br)cc2)nc2ccc(Br)cn12	none (no result: AHR act)
Cc1nc(Nc2ccccc2F)c2oc3ccccc3c2n1	AHR act 56
N#CC1=C(N)Oc2c(O)cc3ccccc3c2C1c1ccsc1 (configuration not stated)	ssDAF12 agonist 6.0
CC1=C(C(=O)OCC(C)C)C(c2cc3c(cc2Br)OCO3)NC(=O)N1C (configuration not stated)	none
CCCC(=O)Nc1nnc(/C=C/c2ccccc2)s1	none
Cc1ccc(C2(C)NC(=O)N(CC(=O)N3CCN(S(=O)(=O)c4cccs4)CC3)C2=O)cc1 (configuration not stated)	none
Cc1ccc(CCNC(=O)C2CCC(=O)N2Cc2ccc(F)cc2)cc1 (configuration not stated)	none
O=C(O)C1C=CCC(C(=O)O)C1 (configuration not stated)	ssDAF12 agonist 2.4 (no result: AHR act)
CCn1c(SCc2nc3ccccc3c(=O)[nH]2)nc2ccccc2c1=O	AHR act 67
CCCn1c(N)c(N(CCOC)C(=O)c2c(CC)noc2C)c(=O)[nH]c1=O	none (no result: AHR act)
O=C(CSc1ccc(Br)cc1)N1CCN(C(=O)c2ccco2)CC1	none

Source: PubChem BioAssay
